PubChem BioAssay (EPA / NIEHS)
Activity calls are given as the source filed them. The calls were made as follows: active = hit-call score of the fitted dose curve at least 0.9, where 1 is the maximum; inactive = score below 0.9.

What was measured:
[1] = APR_HepG2_CellCycleArrest_24hr: Apredica 24-hour HepG2 Assay for Cell Cycle Arrest (AID 2282905); conditions: imaging, actives raise or lower the signal;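 also: cell cycle arrest scored as ratio of 2N to 4N nuclear DNA content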
Procedure, shortened: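 Cell cycle arrest is scored from nuclear DNA content measured by high-content imaging of Hoechst 33342-stained HepG2 cells following 24-hour treatment at ten concentrations up to 200 uM, with DMSO as baseline.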

[2] = APR_HepG2_NuclearSize_24hr: Apredica 24-hour HepG2 Assay for Nuclear Size (AID 2282907); conditions: high-content imaging, actives raise or lower the signal
Procedure, shortened: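 Compounds in DMSO (final 0.5%) were added to human HepG2 hepatoma cells at ten concentrations up to 200 uM for 24 hr. Fixed nuclei were stained with Hoechst 33342, and nuclear diameter was quantified from automated images.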

[3] = APR_HepG2_CellLoss_24hr: Apredica 24-hour HepG2 Assay for Cell Loss (AID 2282908); conditions: high-content imaging
Procedure, shortened: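 Cell number is quantified by fluorescence imaging of Hoechst 33342-stained nuclei following dosing at 0.39–200 uM in 0.5% DMSO. Curves are fitted in both directions from the DMSO baseline.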

[4] = APR_HepG2_MicrotubuleCSK_24hr: Apredica 24-hour HepG2 Assay for Microtubule CSK Stabilty (AID 2282909); conditions: HepG2 microtubule cytoskeleton imaging, actives raise or lower the signal
Procedure, shortened: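 Steps: dose HepG2 for 24 h (0.39–200 uM, 0.5% DMSO); fix 30 min in 3.7% formaldehyde at room temperature; permeabilize; stain alpha-tubulin 60 min; image microtubule cytoskeleton at 20x. Signal change fitted in both directions relative to DMSO.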

[5] = APR_HepG2_MitoticArrest_24hr: Apredica 24-hour HepG2 Assay for Mitotic Arrest (AID 2282910); conditions: high-content imaging, actives raise or lower the signal
Procedure, shortened: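 HepG2 human liver cells were exposed to compounds at 0.39–200 uM (10 concentrations, duplicate) in 0.5% v/v DMSO for 24 hr, then fixed and immunostained for phospho-histone H3 with Hoechst 33342. Mitotic arrest came from HCS fluorescent imaging, fitted bidirectionally against DMSO.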

[6] = APR_HepG2_MitoMembPot_24hr: Apredica 24-hour HepG2 Assay for Mitochondrial Membrane Potential (AID 2282911); conditions: imaging, actives raise or lower the signal
Procedure, shortened: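 Cells are dosed for 24 hr across 0.39 to 200 uM with solvent held at 0.5% DMSO. They are then stained with 250 nM MitoTracker Red CMXRos for 30 min, fixed in 3.7% formaldehyde and imaged.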

[7] = APR_HepG2_MitoMass_24hr: Apredica 24-hour HepG2 Assay for Mitochondrial Mass (AID 2282912); conditions: high-content imaging, actives raise or lower the signal
Procedure, shortened: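 The liver line HepG2 was dosed in duplicate across a 0.39–200 uM series, with final DMSO held at 0.5% v/v, and harvested at 24 hr. High-content imaging measured mitochondrial dye staining.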

[8] = APR_HepG2_p53Act_24hr: Apredica 24-hour HepG2 Assay for p53 Activation (AID 2282913); conditions: high-content imaging, actives raise or lower the signal;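 also: p53 protein immunofluorescence averaged per cell in HepG2 with Hoechst nuclei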
Procedure, shortened: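 Human HepG2 liver cells; 24 hr cpd treatment, 0.39–200 uM, 0.5% DMSO final. Fixed in 3.7% formaldehyde, permeabilized with 0.5% Triton X-100, stained with anti-p53/Cy5 plus Hoechst 33342. Six images per well at 20x; gain or loss vs DMSO.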

[9] = APR_HepG2_CellCycleArrest_72hr: Apredica 72-hour HepG2 Assay for Cell Cycle Arrest (AID 2282914); conditions: high-content imaging, actives raise or lower the signal
Procedure, shortened: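 Read-out is Hoechst-stained nuclear DNA content measured by automated fluorescence imaging (20x, six images per well), fitted in both directions relative to DMSO. Human HepG2 liver cells received 0.39–200 uM compound for 72 hr at 0.5% v/v DMSO.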

[10] = APR_HepG2_CellLoss_72hr: Apredica 72-hour HepG2 Assay for Cell Loss (AID 2282915); conditions: high-content imaging
Procedure, shortened: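 HepG2 cells were exposed for 72 hr to compounds at 0.39–200 uM (ten concentrations, duplicate) in 0.5% v/v final DMSO. Nuclei were stained with Hoechst 33342 after 3.7% formaldehyde fixation, imaged at 20x, and counted; fits bidirectional versus DMSO.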

[11] = APR_HepG2_P-H2AX_72hr: Apredica 72-hour HepG2 Assay for H2AX Phosphorylation (AID 2282916); conditions: imaging, actives raise or lower the signal;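 also: phospho-histone H2A.x immunostain intensity per cell marking DNA damage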
Procedure, shortened: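 Following 72 hr treatment with 0.39–200 uM compound, HepG2 cells were formaldehyde-fixed, permeabilized and stained for phospho-H2A.x; signal was measured by high-content imaging and fitted bidirectionally against DMSO controls.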

[12] = APR_HepG2_MitoMembPot_72hr: Apredica 72-hour HepG2 Assay for Mitochondrial Membrane Potential (AID 2282917); conditions: imaging, actives raise or lower the signal
Procedure, shortened: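 HepG2 cells exposed 72 h to compounds at 0.39–200 uM (0.5% v/v DMSO, duplicates); MitoTracker Red CMXRos 250 nM loaded 30 min before 3.7% formaldehyde fixation, imaged by HCS fluorescence. Bidirectional fit versus DMSO.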

[13] = APR_HepG2_MitoticArrest_72hr: Apredica 72-hour HepG2 Assay for Mitotic Arrest (AID 2282918); conditions: high-content imaging, actives raise or lower the signal
Procedure, shortened: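 Read-out is phospho-histone H3 immunofluorescence with Hoechst nuclear segmentation, imaged at 20x. Human HepG2 liver cells received ten concentrations (0.39–200 uM, final DMSO 0.5% v/v) for 72 hr before fixation. Gain or loss of signal was fitted relative to DMSO.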

[14] = APR_HepG2_P-H2AX_24hr: Apredica 24-hour HepG2 Assay for H2AX Phosphorylation (AID 2282920); conditions: high-content imaging, actives raise or lower the signal
Procedure, shortened: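 HepG2, 24 hr, cpd 0.39–200 uM (10 conc, duplicate), DMSO 0.5% v/v final. Fix 3.7% formaldehyde, Triton X-100 permeabilize, anti-phospho-H2A.x 1:200 + Hoechst 2 ug/mL. Imaged, bidirectional fit vs DMSO.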

[15] = APR_HepG2_StressKinase_72hr: Apredica 72-hour HepG2 Assay for Stress Kinase (AID 2282921); conditions: HepG2 stress kinase (phospho-c-Jun) imaging, actives raise or lower the signal
Procedure, shortened: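 Fluorescence intensity of Cy3-tagged anti-phospho-c-Jun antibody, quantified per cell from Hoechst-defined nuclei across six images per well, served as the read-out following 72 h exposure (0.39–200 uM, 0.5% v/v DMSO).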

[16] = APR_HepG2_StressKinase_24hr: Apredica 24-hour HepG2 Assay for Stress Kinase (AID 2282922); conditions: HepG2 stress kinase (phospho-c-Jun) imaging, actives raise or lower the signal
Procedure, shortened: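 HepG2 cells exposed 24 hr to compound at 0.39–200 uM (10 concentrations, duplicate), 0.5% v/v DMSO final. Fixed in 3.7% formaldehyde, permeabilized with Triton X-100, immunolabeled for phospho-c-Jun with Hoechst 33342; HCS fluorescence imaging, bidirectional fit versus DMSO.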

[17] = APR_HepG2_p53Act_72hr: Apredica 72-hour HepG2 Assay for p53 Activation (AID 2282923); conditions: high-content imaging, actives raise or lower the signal;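 also: average cellular p53 protein immunofluorescence intensity in HepG2 cells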
Procedure, shortened: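 HepG2 monolayers receive test compounds in duplicate at ten concentrations (0.39 through 200 uM) for 72 hr. They are then formaldehyde-fixed, antibody-labelled for p53, Hoechst-stained and imaged, with activity fitted bidirectionally versus DMSO.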

[18] = APR_HepG2_MitoMass_72hr: Apredica 72-hour HepG2 Assay for Mitochondrial Mass (AID 2282924); conditions: high-content imaging, actives raise or lower the signal;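 also: MitoTracker Red CMXRos stain intensity per cell imaged as mitochondrial mass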
Procedure, shortened: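 HepG2 cells were exposed for 72 hr to compounds at 0.39–200 uM (ten concentrations, duplicate, 0.5% v/v DMSO final). Live cells were stained with 250 nM MitoTracker Red CMXRos for 30 min, then fixed in 3.7% formaldehyde and imaged by HCS fluorescence.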

[19] = APR_HepG2_MicrotubuleCSK_72hr: Apredica 72-hour HepG2 Assay for Microtubule CSK Stabilty (AID 2282919); conditions: HepG2 microtubule cytoskeleton, high-content imaging, actives raise or lower the signal
Procedure, shortened: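 HepG2 human liver cells were dosed for 72 h at ten concentrations from 0.39 to 200 uM in duplicate (0.5% v/v DMSO final). Fixed, permeabilized cells were immunostained for alpha-tubulin (Cy5) with a Hoechst counterstain and imaged at 20x.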

Measured: AC50

O=c1c(O)c(-c2ccc(O)c(O)c2)oc2cc(O)cc(O)c12
active: [1] 58.4 µM | [6] 64.2 µM | [9] 103 µM | [10] 22.6 µM | [11] 68.1 µM | [14] 48.6 µM | [18] 7.83 µM
not listed: [19]
inactive: all other assays above

CC=Cc1ccc(O)c(OC)c1
active: [1] 105 µM
not listed: [9] | [17] | [19]
inactive: all other assays above

CC(C)c1ccc(C(=O)N=C(N)N)cc1S(C)(=O)=O
not listed: [19]
inactive: all other assays above

Cc1ccc(N(C)C)cc1
not listed: [19]
inactive: all other assays above

Cc1oc(-c2ccccc2)nc1CCOc1cccc2c1ccn2CCC(=O)O
not listed: [19]
inactive: all other assays above

c1cc(-c2ccncc2)ccn1
not listed: [9]
inactive: all other assays above

O=C(O)Cc1ccccc1Nc1c(Cl)cccc1Cl
active: [10] 107 µM
not listed: [9] | [17] | [19]
inactive: all other assays above

CC1(C)CC(N=C=O)CC(C)(CN=C=O)C1 (configuration not stated)
active: [9] 92.5 µM | [11] 101 µM | [13] 93.1 µM | [14] 101 µM
not listed: [19]
inactive: all other assays above

CCCCCCCC=O
not listed: [9] | [17]
inactive: all other assays above

OC[C@@H](O)[C@@H](O)[C@H](O)[C@H](O)CO
not listed: [9] | [17]
inactive: all other assays above

CCCCOC(=O)CCCCCCCCC(=O)OCCCC
not listed: [9]
inactive: all other assays above

Cc1ccc2ncccc2c1
not listed: [9] | [19]
inactive: all other assays above

C[Si]1(C)O[Si](C)(C)O[Si](C)(C)O[Si](C)(C)O1
not listed: [17] | [19]
inactive: all other assays above

Cc1c(C(=O)O)c(O)cc2c1C(=O)c1c(O)c([C@@H]3O[C@H](CO)[C@@H](O)[C@H](O)[C@H]3O)c(O)c(O)c1C2=O
active: [12] 40.9 µM
not listed: [17] | [19]
inactive: all other assays above

Nc1nc(N)c2nc(CNc3ccc(C(=O)N[C@@H](CCC(=O)O)C(=O)O)cc3)cnc2n1
not listed: [9] | [17]
inactive: all other assays above

Cc1ccc(Cl)cc1
not listed: [9] | [17] | [19]
inactive: all other assays above

Cc1cc(=O)[nH]c(=S)[nH]1
not listed: [9] | [17] | [19]
inactive: all other assays above
